# Experimental data as given in PubChem BioAssay AID1347418 (Sanford-Burnham Center for Chemical Genomics, 2020).
# Screen size: about 1,300 compounds; about 750 (58%) were called active. The list shows a part of the results. A number with no mark means an inactive call.
# Target: Sulfhydryl oxidase 1 (Homo sapiens) (UniProt O00391)
# Test: inhibition of human sulfhydryl oxidase QSOX1 – biochemical, ROS-Glo H2O2 luminescence, HTS, primary screen (AID 1347418)
# Conditions: recombinant QSOX1, ROS-Glo H2O2 luminescence; at 12.5 µM; hits give high values; active = any value above zero
# Chain of Sulfhydryl oxidase 1 (Homo sapiens) (O00391 whole entry, looked up): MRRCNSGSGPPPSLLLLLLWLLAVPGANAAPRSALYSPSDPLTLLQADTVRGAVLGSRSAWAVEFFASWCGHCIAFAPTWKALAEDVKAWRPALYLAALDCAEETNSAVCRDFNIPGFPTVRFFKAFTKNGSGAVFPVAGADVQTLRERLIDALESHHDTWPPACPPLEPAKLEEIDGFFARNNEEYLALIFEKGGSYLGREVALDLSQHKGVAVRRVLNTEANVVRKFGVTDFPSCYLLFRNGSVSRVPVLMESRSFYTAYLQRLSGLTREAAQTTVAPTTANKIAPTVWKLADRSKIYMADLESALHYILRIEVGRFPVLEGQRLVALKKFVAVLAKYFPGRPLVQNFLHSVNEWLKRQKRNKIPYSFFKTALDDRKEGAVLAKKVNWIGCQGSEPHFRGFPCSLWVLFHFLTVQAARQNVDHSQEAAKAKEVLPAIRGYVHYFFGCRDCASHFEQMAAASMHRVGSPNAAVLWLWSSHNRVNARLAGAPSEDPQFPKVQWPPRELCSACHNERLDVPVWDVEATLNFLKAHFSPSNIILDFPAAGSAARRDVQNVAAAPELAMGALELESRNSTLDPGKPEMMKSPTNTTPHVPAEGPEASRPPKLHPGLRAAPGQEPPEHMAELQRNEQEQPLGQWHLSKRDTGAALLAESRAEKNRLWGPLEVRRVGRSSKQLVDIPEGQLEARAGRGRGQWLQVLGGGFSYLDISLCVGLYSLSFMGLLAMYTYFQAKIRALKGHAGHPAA
row,SMILES,inhibition
1,O=C1CCc2cc(OCCCCc3nnnn3C3CCCCC3)ccc2N1,1.5% (active)
2,CC1=C(CC(=O)O)c2cc(F)ccc2/C1=C\c1ccc(S(C)(=O)=O)cc1,3.1% (active)
3,CCN(CC)CC(=O)Nc1c(C)cccc1C,-1.3%
4,CC(Cc1ccc(O)c(O)c1)C(C)Cc1ccc(O)c(O)c1 (stereo not given),45.8% (active)
5,C[C@]12C[C@H](O)[C@H]3[C@@H](CCC4=CC(=O)CC[C@@]43C)[C@@H]1CC[C@@H]2C(=O)CO,1% (active)
6,CC1=C(C(=O)O)N2C(=O)[C@@H](NC(=O)C(N)c3ccccc3)[C@H]2SC1 (stereo not given in full),2.2% (active)
7,O=C(O)CCC/C=C\C[C@@H]1[C@@H](/C=C/[C@H](O)C2Cc3ccccc3C2)[C@@H](F)C[C@@H]1O,7.1% (active)
8,NOCC(=O)O,-7.4%
9,CCCCCN(C)CCC(O)(P(=O)(O)O)P(=O)(O)O,0.6% (active)
10,CS(=O)(=O)Nc1ccc([N+](=O)[O-])cc1Oc1ccccc1,-0.8%
11,COc1ccc(CCN(C)CCCC(C#N)(c2cc(OC)c(OC)c(OC)c2)C(C)C)cc1OC (stereo not given),4% (active)
12,CC(C)C[C@H]1C(=O)N2CCC[C@H]2[C@]2(O)O[C@](NC(=O)[C@@H]3C=C4c5cccc6[nH]c(Br)c(c56)C[C@H]4N(C)C3)(C(C)C)C(=O)N12,4% (active)
13,COc1cc2c(cc1OC)C1CC(=O)C(CC(C)C)CN1CC2 (stereo not given),2.6% (active)
14,O=C1NC(=O)/C(=C/c2ccc(-c3ccc(F)cc3O)o2)S1,27.2% (active)
15,CNC[C@H](O)c1cccc(O)c1,-3.5%
16,CCCCC[C@H](CC(=O)NO)C(=O)N[C@H](C(=O)N1CCC[C@H]1CO)C(C)C,-6.2%
17,CCCCOC(=O)NS(=O)(=O)c1sc(CC(C)C)cc1-c1ccc(Cn2c(CC)nc3c(C)cc(C)nc32)cc1,2.7% (active)
18,CN[C@H](CC(C)C)C(=O)N[C@H]1C(=O)N[C@@H](CC(N)=O)C(=O)N[C@H]2C(=O)N[C@H]3C(=O)N[C@H](C(=O)N[C@H](C(=O)O)c4cc(O)cc(O)c4-c4cc3ccc4O)[C@H](O)c3ccc(c(Cl)c3)Oc3cc2cc(c3O[C@@H]2O[C@H](CO)[C@@H](O)[C@H](O)[C@H]2O[C@H]2C[C@](C)(N)[C@H](O)[C@H](C)O2)Oc2ccc(cc2Cl)[C@H]1O,3.1% (active)
19,O=C1NCC2(CCN(CCc3ccccc3)CC2)O1,-1%
20,N=C(N)c1ccc(OCCCCCOc2ccc(C(=N)N)cc2)cc1,1.1% (active)
21,OC[C@H]1NC[C@@H](O)[C@@H]1O,3.1% (active)
22,Nc1ncnc2c1nc(Br)n2C1OC2COP(=O)(O)O[C@@H]2C1O (stereo not given in full),-1.8%

row,SMILES,inhibition
1,OC(CCN1CCCCC1)(c1ccccc1)C1CC2C=CC1C2 (stereo not given),2.7% (active)
2,C1CCc2nnnn2CC1,-0.2%
3,CCOC(=O)Nc1ccc(NCc2ccc(F)cc2)nc1N,9.8% (active)
4,CCN(CC)CCNC(=O)c1cc(S(C)(=O)=O)ccc1OC,-3.2%
5,COC(=O)[C@H]1[C@H]2C[C@@H]3c4[nH]c5cc(OC)ccc5c4CCN3C[C@H]2C[C@@H](OC(=O)c2cc(OC)c(OC)c(OC)c2)[C@@H]1OC,11.6% (active)
6,N[C@@H](Cc1ccc(O)c(I)c1)C(=O)O,-5.7%
7,CC(C)(C)c1cc(/C=C(\C#N)C(N)=S)cc(C(C)(C)C)c1O,37.7% (active)
8,CCC1(C)CC(=O)NC1=O (stereo not given),0.9% (active)
9,C#CCN1C(C)=C(C(=O)OC)C(c2cccc([N+](=O)[O-])c2)C(C(=O)OCC)=C1C (stereo not given),-3%
10,CC(C)C(=O)Nc1ccc([N+](=O)[O-])c(C(F)(F)F)c1,6.8% (active)
11,C[C@@H]1C(=O)NC2=Nc3cccc(Cl)c3CN21,-4.6%
12,NC(N)=NCCCCN=C(N)N,7.2% (active)
13,CN1Cc2c(N)cccc2C(c2ccccc2)C1 (stereo not given),5.3% (active)
14,CO/N=C(\C(=O)N[C@@H]1C(=O)N2C(C(=O)O)=C(COC(C)=O)CS[C@H]12)c1csc(N)n1,-6.9%
15,CCCn1c(=O)c2[nH]c(C3CCCC3)nc2n(CCC)c1=O,2.3% (active)
16,NS(=O)(=O)C1=[C+]C=[C+]c2c1c([N+](=O)[O-])cc1nc([O-])c([O-])nc21,-4.9%
17,O=c1[nH]c(=O)n([C@H]2C[C@H](O)[C@@H](CO)O2)cc1Br,2.6% (active)
18,COCc1nc2c([nH]1)c(=O)n(C)c(=O)n2CC(C)C,-1.5%
19,COc1cc(CC(=O)O)ccc1O,11% (active)
20,Cc1[nH]c(=O)c(C#N)cc1-c1ccc2nccn2c1,7.1% (active)
21,COc1cc(C(O)C(=O)O)ccc1O (stereo not given),1.1% (active)
22,OC(CN1CCN(c2cccc(Cl)c2)CC1)C(c1ccccc1)c1ccccc1 (stereo not given),5.1% (active)

row,SMILES,inhibition
1,O=C(c1ccc(Cl)cc1)N1CCN(c2ccc([N+](=O)[O-])c3ncccc23)CC1,1.5% (active)
2,CC#CCOC(=O)c1c(C)nc2sc3c(c2c1N)CCC(O)C3 (stereo not given),1.6% (active)
3,OC(CN1CCC(Cc2ccc(F)cc2)CC1)c1ccc(Cl)cc1 (stereo not given),7.6% (active)
4,COc1cc2ncnc(Nc3cccc(Cl)c3)c2cc1OC,-1.3%
5,NC(=O)NO,-13.4%
6,CN1CCc2cc(NC(=O)Nc3cccnc3)ccc21,7.1% (active)
7,N[C@@H]1CONC1=O,-12.8%
8,OCC1O[C@H](O)C(Cl)C(O)C1O (stereo not given in full),4.9% (active)
9,O=C(O)C1=CC(=C(c2ccc(O)c(C(=O)O)c2)c2ccc(O)c(C(=O)O)c2)C=CC1=O,17.4% (active)
10,COc1ccc(/C=C/C(=O)Nc2ccccc2C(=O)O)cc1OC,23.4% (active)
11,N[C@@H](Cc1cnc[nH]1)C(=O)O,1.5% (active)
12,CC(=O)[C@H]1CC[C@H]2[C@@H]3CCC4=CC(=O)CC[C@]4(C)[C@H]3CC[C@]12C,-0.5%
13,Cc1ccc(S(=O)(=O)NC(=O)NN2CCCCCC2)cc1,4.7% (active)
14,COc1ccc(Cl)cc1C(=O)NCCc1ccc(S(=O)(=O)NC(=O)NC2CCCCC2)cc1,-5.6%
15,O=C(O)/C(=C/c1c(C(=O)O)[nH]c2cc(Cl)cc(Cl)c12)c1ccccc1,3.9% (active)
16,CN(C)C/C=C(/c1ccc(Br)cc1)c1cccnc1,2.7% (active)
17,O=C(O)CCc1ccc(NCc2cccc(Oc3ccccc3)c2)cc1,13.1% (active)
18,CNCCC(Oc1ccccc1C)c1ccccc1 (stereo not given),0%
19,C=CCc1cccc(/C=N/NC(=O)CN2CCN(Cc3ccccc3)CC2)c1O,-3.2%
20,Cc1cnc(C(=O)NCCc2ccc(S(=O)(=O)NC(=O)NC3CCCCC3)cc2)cn1,5.4% (active)
21,NCCCCCC(=O)O,5% (active)
